# Laboratory results from the supplement of paper PMC12645437, “Orthogonal IMiD-Degron Pairs Induce Selective Protein Degradation in Cells” (ACS Chemical Biology, 2025).
# Over roughly 8,300 sequences, “log2 fold change of degron read counts, EGFP-low vs EGFP+ sorted cells (limma voom), compound-induced degradation” has its median near -1.1; the highest 2% begin near 3.2. For the sample, the highest values were picked, then their nearest neighbours and some sequences at random.
# T1: CRBN, Q96SW2
# T1 chain: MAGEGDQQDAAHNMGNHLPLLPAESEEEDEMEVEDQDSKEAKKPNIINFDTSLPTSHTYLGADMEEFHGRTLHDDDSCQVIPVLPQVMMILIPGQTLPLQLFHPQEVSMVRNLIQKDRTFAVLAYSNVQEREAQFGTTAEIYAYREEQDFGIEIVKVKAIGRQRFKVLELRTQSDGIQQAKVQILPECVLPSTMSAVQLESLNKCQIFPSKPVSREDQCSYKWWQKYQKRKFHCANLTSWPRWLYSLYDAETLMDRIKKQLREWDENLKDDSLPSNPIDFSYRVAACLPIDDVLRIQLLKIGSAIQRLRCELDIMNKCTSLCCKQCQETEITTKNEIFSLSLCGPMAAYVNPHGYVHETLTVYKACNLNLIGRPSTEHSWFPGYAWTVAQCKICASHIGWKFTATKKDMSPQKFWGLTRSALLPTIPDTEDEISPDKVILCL
# Target: T1, CRBN, Q96SW2
# Test: log2 fold change of degron read counts, EGFP-low vs EGFP+ sorted cells (limma voom), compound-induced degradation; higher = more compound-induced degradation of the degron-EGFP fusion; degrons are variants of IKZF1/3 zinc finger 2; compound dose not given here
# Details: Jurkat, 18 h
# Experimental: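 Pooled library of 8380 IKZF3 ZF2 degron mutants (positions 146-167 varied within the IKZF3 130-189 degron; only the varied core is printed, flanks not printed) fused to EGFP with IRES-mCherry, lentivirally expressed in Jurkat cells. mCherry+ cells were treated with one IMiD compound for 18 h (dose not stated) and FACS-sorted into EGFP-low and EGFP+ populations. Degron sequences were counted by NGS, and log2FC (EGFP-low vs EGFP+) was estimated by limma voom over 3 biological replicates.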
# [1] = compound: compound 19 (5-tert-butyl-thalidomide)
# [2] = compound: compound 22 (5-morpholino-thalidomide)
# [3] = compound: compound 33 (diphenyl IMiD analogue)
# 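Further: pooled lentiviral library of zinc finger degron-EGFP fusions in mCherry-positive Jurkat cells, FACS-sorted after compound exposure, with degron abundance counted by next-generation sequencing.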
Sequence,log2 fold change of degron read counts [1],log2 fold change of degron read counts [2],log2 fold change of degron read counts [3],log2 fold change of degron read counts (compound: thalidomide)
"FTCNQCGHIFTQKGNLLRHIKL [46F_47T_49N_50Q_52G_53H_54I_55F_67L_, Q9UKT9]",-3.22,-3.78,-2.72,-3.39
"LFCNQCGFTCTQKGNLLRHIKL [46L_47F_49N_50Q_52G_53F_54T_55C_67L_, Q9UKT9]",-0.962,-0.778,-1.34,-1.55
"FACNICGAWFTQKGNLLRHIKL [46F_47A_49N_50I_52G_53A_54W_55F_67L_, Q9UKT9]",-0.878,-0.37,-0.973,-1.22
"FECNQCGRSFTQKGNLLRHIKL [46F_47E_49N_50Q_52G_53R_54S_55F_67L_, Q9UKT9]",-2.91,-4.04,-3.77,-2.98
"LMCNQCGFPCTQKGNLLRHIKL [46L_47M_49N_50Q_52G_53F_54P_55C_67L_, Q9UKT9]",-2.18,-2.49,-1.64,-1.76
"FECEICGHSFTQKGNLLRHIKL [46F_47E_49E_50I_52G_53H_54S_55F_67L_, Q9UKT9]",-3.4,-3.98,-3.41,-3.14
"FSCDVCGAVFTQKGNLLRHIKL [46F_47S_49D_50V_52G_53A_54V_55F_67L_, Q9UKT9]",-0.211,-0.318,1.04,-0.804
"FSCPICGRVFTQKGNLLRHIKL [46F_47S_49P_50I_52G_53R_54V_55F_67L_, Q9UKT9]",-0.277,-0.0789,1.53,0.556
"FMCEICGHFFTQKGNLLRHIKL [46F_47M_49E_50I_52G_53H_54F_55F_67L_, Q9UKT9]",-3.03,-3.09,-2.32,-3.02
"FDCEICGALFTQKGNLLRHIKL [46F_47D_49E_50I_52G_53A_54L_55F_67L_, Q9UKT9]",-0.733,-1.67,0.189,-0.124
"FACEICGALFTQKGNLLRHIKL [46F_47A_49E_50I_52G_53A_54L_55F_67L_, Q9UKT9]",2.71,0.321,0.174,-0.494
"FFCEICGALFTQKGNLLRHIKL [46F_47F_49E_50I_52G_53A_54L_55F_67L_, Q9UKT9]",3.18,2.91,1.74,0.646
"FLCEICGALFTQKGNLLRHIKL [46F_47L_49E_50I_52G_53A_54L_55F_67L_, Q9UKT9]",-0.92,-1.27,0.77,1.46
"FYCEICGALFTQKGNLLRHIKL [46F_47Y_49E_50I_52G_53A_54L_55F_67L_, Q9UKT9]",3.29,3.38,2.38,0.365
"FQCEICGALFTQKGNLLRHIKL [46F_47Q_49E_50I_52G_53A_54L_55F_67L_, Q9UKT9]",-1.22,1.46,1.74,3.53
"FGCEQCGAKFTQKGNLLRHIKL [46F_47G_49E_50Q_52G_53A_54K_55F_67L_, Q9UKT9]",0.32,-2.26,-2.15,-0.779
"FLCPVCGAEFTQKGNLLRHIKL [46F_47L_49P_50V_52G_53A_54E_55F_67L_, Q9UKT9]",-0.14,-1.09,1.21,1.24
"FCCPQCGANFTQKGNLLRHIKL [46F_47C_49P_50Q_52G_53A_54N_55F_67L_, Q9UKT9]",-0.811,-1.28,0.128,-0.853
"FMCNQCGHWFTQKGNLLRHIKL [46F_47M_49N_50Q_52G_53H_54W_55F_67L_, Q9UKT9]",-2.24,-2.49,-2.26,-2.73
"FDCNQCGANFTQKGNLLRHIKL [46F_47D_49N_50Q_52G_53A_54N_55F_67L_, Q9UKT9]",-2.41,-2.24,-2.07,-2.31
"FSCEICGALFTQKGNLLRHIKL [46F_47S_49E_50I_52G_53A_54L_55F_67L_, Q9UKT9]",0.851,0.0276,2.41,-0.115
"FSCEICGARFTQKGNLLRHIKL [46F_47S_49E_50I_52G_53A_54R_55F_67L_, Q9UKT9]",3.25,2.89,0.489,2.12
"FGCEICGARFTQKGNLLRHIKL [46F_47G_49E_50I_52G_53A_54R_55F_67L_, Q9UKT9]",3.15,2.26,-0.576,1.48
"FKCEICGARFTQKGNLLRHIKL [46F_47K_49E_50I_52G_53A_54R_55F_67L_, Q9UKT9]",-1.5,-3.6,-3.25,-1.17
"FCCEICGARFTQKGNLLRHIKL [46F_47C_49E_50I_52G_53A_54R_55F_67L_, Q9UKT9]",3.25,3.01,1.66,3.08
"FNCEICGARFTQKGNLLRHIKL [46F_47N_49E_50I_52G_53A_54R_55F_67L_, Q9UKT9]",2.49,0.909,-0.686,0.645
"FDCPICGREFTQKGNLLRHIKL [46F_47D_49P_50I_52G_53R_54E_55F_67L_, Q9UKT9]",-1.43,-1.65,-0.206,0.273
"FQCPICGHKFTQKGNLLRHIKL [46F_47Q_49P_50I_52G_53H_54K_55F_67L_, Q9UKT9]",-1.95,-1.73,-1.82,0.342
